# Compound activity from PubChem.
# Compounds with a hit are over-represented: about 21% of the library has one in this group of screens.
# HCV inhibitor: blocks hepatitis C virus. Potency, µM (titrated, usually from 41.8 µM), inactives show top-dose activity change, negative = inhibition, most hits filed as inhibitors. Huh7.5.1 HCVcc-Cre infection, luciferase reporter, 44 h. 340,000 tested, 3.4% active; further: potency means the concentration at half of the fitted maximal effect; on the % scale 0 is the no-effect control and ±100 the full control effect
#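 Luciferase read-out (15 sec integration) after a 15 min room-temperature substrate step quantifies HCVcc-Cre infection. Cells, 1,000 per well, had compound added 4 h post-plating, then virus at ~0.5 moi, and were cultured 44 h.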
# Shiga inhibitor: blocks Shiga toxin action in Vero cells; Vero cells, Shiga toxin protein synthesis inhibition reporter; inhibition, % at 38.7 µM; 290,000 tested, 9.2% active; AID 2315; in the data active means inhibition mostly above about 28%, no sharp cut-off; inactive means mostly below about 43%; further: 0% is about no effect
# HCMV antiviral: inhibitors of human cytomegalovirus; HFF cells, HCMV-luciferase reporter, 72 h; stronger effect = lower value; activity change, negative = inhibition, % at 57.5 µM; 410,000 tested, 4.5% active; AID 1259415; in the data active means activity change below about -60%; inconclusive means no clear call, values can overlap the other calls; inactive means above about -39%; further: on the % scale 0 is the no-effect control and ±100 the full control effect
#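 Cell-based, HFFs, 1000 cells/well, 16 h 37C; cpds in DMSO + HCMV-luc, MOI 1 PFU/cell; 72 h 37C; OneGlo luminescence after 5 min RT; norm. to buffer vs Salinomycin 10uM.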
# Cycloheximide cs: affects cycloheximide protein synthesis inhibition readout, counter-screen; max response, %; 300,000 tested, 12% active; cell reporter, cycloheximide protein synthesis inhibition counterscreen; AID 2314; in the data active means max response mostly above about 13%, no sharp cut-off; inactive means mostly below about 14%; further: read at 38.3 µM for the half of the compounds with a filed dose; 0% is about no effect
# Pf growth 48h: inhibits P. falciparum growth in the first generation, 48 h; 310,000 tested, 5.9% active; AID 504832; P. falciparum luciferase growth in erythrocytes, 48 h; Potency, µM (doses to about 28.7 µM), for the others: at the top dose activity change, negative = inhibition, most hits filed as inhibitors; further: potency means the concentration at half of the fitted maximal effect; on the % scale 0 is the no-effect control and ±100 the full control effect
#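 A one-generation exposure of luciferase-tagged malaria parasites in RPMI 1640/Albumax erythrocyte culture, 37 C and 5% CO2. Inhibition is inferred from decreased luminescence after adding detection reagent.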
# Pf growth 96h: P. falciparum growth inhibition at 96 hour, primary screen for plastid delayed-death inhibitors; P. falciparum luciferase reporter growth, 96 h; Potency, µM (doses to about 28.7 µM), for inactives: top-dose activity change, negative = inhibition, actives largely listed as inhibitors; 320,000 tested, 6.9% active; further: potency means the concentration at half of the fitted maximal effect; on the % scale 0 is the no-effect control and ±100 the full control effect
#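 Two parasite generations (96 h, 37 C, 5% CO2) of compound exposure in infected erythrocytes (0.05% parasitemia, 2% hematocrit). Luciferase-reporter P. falciparum; decreased luminescence indicates inhibited growth, aimed at apicoplast-acting delayed death.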
# Active calls of the source: *; ? = inconclusive; / = no result given; [ ] = dose if it differs, or a comment. Unless noted, the call rests on the fitted dose curve; in most records, active means well fitted inhibition curve with a large enough effect; inconclusive means small, poorly fitted or top-dose-only effect, or another doubt; inactive means no such curve, though single readings can be large or run the other way.
SMILES,HCV inhibitor,Shiga inhibitor,HCMV antiviral,Cycloheximide cs,Pf growth 48h,Pf growth 96h
O=C(c1ccc(Cl)c(S(=O)(=O)N2CCCC2)c1)N1CCN(c2ccccn2)CC1,-12%,-19,?,-3,/,?
CCc1ccc(-n2cc(-c3ccc(F)cc3)[n+]3c2SCCC3)cc1,?,-14,-87*,-2,1.5µM*,?
O=C(CCCN1C(=O)/C(=C/c2ccccc2Cl)SC1=S)NCCCN1CCOCC1,-19%,-9,?,-4,12µM*,?
COc1ccc([C@H]2N[C@]3(CCCN(Cc4cccn4C)C3=O)[C@H]3C(=O)N(Cc4ccccc4)C(=O)[C@@H]23)cc1,/,/,-12,/,/,/
COc1ccccc1N/C=C/c1onc(C)c1[N+](=O)[O-],0%,19,-5,21,134%,408%
COc1c(C)cc(C(=O)C2CCCN(C(=O)c3ccoc3)C2)cc1C (stereo not given),9%,10,-81*,8,24%,?
CCN(C(=O)COc1cc(OC)ccc1C(C)=O)C1CCS(=O)(=O)C1 (stereo not given),?,/,0,/,?,5%
Clc1ccc(OCc2cc(-c3ccccc3)no2)c(Cl)c1,-24%,69*,4,40*,81%,223%
O=C(NC1CCS(=O)(=O)C1)c1sc2ccccc2c1Cl (stereo not given),-5%,22,-27,22,-40%,-27%
CCC(C)NC(=O)CSc1nnc(-c2ccoc2C)n1CC1CCCO1 (stereo not given),22%,-14,30,-4,-4%,?
CN1/C(=C/c2cccc[n+]2C)Sc2ccccc21,?,23,-97*,7,1.2µM*,3%
CC(C)c1ccc(/C=c2\sc3nc(-c4ccncc4)nn3c2=O)cc1,7%,28,44,8,0%,4.1µM*
Cc1cccc(C)c1NC(=O)CSC(=O)c1sc2ccccc2c1Cl,14%,2,25,-1,-7%,6%
CC1CCCCC12NC(=O)N(CC(=O)OCc1ccccc1Cl)C2=O (stereo not given),-8%,/,-7,/,4%,20%
FC(F)(F)c1cccc(NC(=S)Nc2cccc(NC(=S)Nc3cccc(C(F)(F)F)c3)n2)c1,10µM*,44*,?,24*,12µM*,?
Fc1ccc(/C=N/NC(=S)Nc2cccnc2)cc1F,-24%,-1,?,5,4%,-51%
Cc1ccc(OCC(=O)N/N=C/c2c[nH]c3ccccc23)c([N+](=O)[O-])c1,?,-5,-36,-4,4%,38%
CCOC(=O)c1c(C)[nH]c(C(=O)OCC(=O)c2ccccc2)c1C,?,/,81,/,16%,23%
CCc1ccc(CN(C)C(=O)c2cccc(S(=O)(=O)Nc3ccccc3OC)c2)cc1,-29%,/,-27,/,10µM*,?
COCCNc1oc(/C=C/c2ccccc2OC)nc1S(=O)(=O)c1ccccc1,?,17,-33,26,9.3µM*,7.4µM*
CCOC(=O)N1CCc2c(sc(NCc3sccc3C)c2C(=O)Nc2ccc(OC)cc2OC)C1,/,/,-85*,/,/,/
c1ccc(OCCN2C3=NCCN3c3ccccc32)cc1,?,-38,-17,-7,-17%,?
C=CCN(c1ccccc1)S(=O)(=O)c1cccc(C(=O)Nc2cccc(C)n2)c1,14µM*,/,-25,/,?,?
CC[C@]12c3[nH]c4ccc(OC)cc4c3CCN1C(=O)C(CC(=O)NCCN1CCOCC1)C[C@@H]2C(=O)N1CCN(C(=O)c2ccco2)CC1 (stereo not given in full),12%,/,-11,/,/,/
COc1ccc2cc(C(c3nnnn3CCc3ccccc3)N3CCC(O)CC3)c(=O)[nH]c2c1 (stereo not given),3%,-13,-19,-6,-5%,0%
SMILES,HCV inhibitor,Shiga inhibitor,HCMV antiviral,Cycloheximide cs,Pf growth 48h,Pf growth 96h
CCn1cc(Br)c(C(=O)Nc2ccc(Cl)c(Cl)c2)n1,?,35*,83,21*,56%,57%
CCOc1ccc(Nc2ncnc(N)n2)cc1,25%,45*,55,18,43%,/
COCCNC(=S)Nc1ccccc1Cc1ccccc1,-2%,-3,?,2,?,?
O=C(Nc1cccc(-c2nc3cccnc3s2)c1)c1cccnc1Cl,-24%,31*,11,18*,?,?
CC1CCCC(C)N1C(=O)COC(=O)c1cccnc1Cl (stereo not given),5%,/,-17,/,/,/
COc1cccc(Nc2nnc(SCC(=O)N(CC(C)C)CC(C)C)s2)c1,?,-5,17,-4,?,1.3µM*
COc1cc(C2=NOC(C(=O)Nc3ccc4c(c3)OCO4)C2)cc(OC)c1OC (stereo not given),-14%,25,-8,18*,2.9µM*,13%
CCOc1ccccc1C(=O)Nc1ccc2nc3c(c(Nc4ccc(OC)c(OC)c4)c2c1)CCCC3,/,/,-103*,/,/,/
O=C(NCC(=O)N1CCOCC1)c1ccc(Cl)cc1,17%,35,29,18*,34%,6%
N/C(=N\OC(=O)CCCOc1ccccc1)c1cccc([N+](=O)[O-])c1,-10%,13,0,-3,10%,?
COc1ccc(NC(=O)CN(C)C(=O)C2CC(=O)N(Cc3ccc(C)cc3)C2)cc1 (stereo not given),-11%,/,7,/,-17%,?
CCN(Cc1ccccc1)C(c1ccccn1)c1nnnn1C1CCCCC1 (stereo not given),11%,-21,0,-3,12µM*,-32%
Cc1ccc(C(=O)c2oc3ccccc3c2N)cc1,?,74*,121,20*,22%,1%
COc1ccc(C2CC(c3ccc4ccccc4c3OC(C)=O)=NN2C(C)=O)cc1 (stereo not given),?,60*,159,25*,?,21%
COc1ccccc1-c1csc(Nc2ccc(Oc3ccccc3)cc2)n1,/,/,-13,/,/,/
Cc1cccc(NS(=O)(=O)c2cccc(C(=O)NCC(c3ccco3)N3CCCCC3)c2)c1 (stereo not given),?,/,-29,/,?,15µM*
COc1cc(OC)cc(C(=O)N[C@H](C(=O)Nc2cc(C)cc(C)c2)C(C)C)c1,?,-7,-76*,4,?,?
COCCn1c(-c2ccccc2)nc2ccccc21,3%,96*,23,66*,6%,8%
COc1cccc(-c2nc(CS(=O)(=O)CC(=O)Nc3ccc(C)c(Cl)c3)c(C)o2)c1,/,/,-1,/,/,/
Cc1ccc2nc(NC(=O)CSCC(=O)OCC(=O)c3ccc(Br)cc3)sc2c1,4%,46,-4,15*,-19%,?
CCN(Cc1cnn(C)c1)C(=O)c1cc(COc2ccc3c(c2)CCCC3)on1,22µM*,-15,15,1,3%,-20%
Cc1ccc2cc(CN(CCN3CCCC3)C(=O)Nc3ccccc3)c(=O)[nH]c2c1C,-25%,-3,-5,-3,10µM*,?
CCc1cccc(C)c1NC(=O)CCn1nc(C)c2c(C)n(-c3ccccc3)nc2c1=O,/,/,-16,/,/,/
CC(=O)c1ccc(OCC(=O)Nc2ccc3nc(C)sc3c2)cc1,-11%,-3,-19,-3,-43%[1.15 µM],-12%
CC12CCC(=O)N1C(C(=O)Nc1ccc(F)c(Cl)c1)CS2 (stereo not given),-27%,/,-6,/,-18%,22%
COc1cccc([C@@H]2CC=C(C(=O)O)[C@H](c3cccc(Cl)c3)N2S(=O)(=O)c2ccc(C)cc2)c1,9%,/,-38,/,?,12µM*
O=C(COc1ccccc1)Nc1ccc2nc(SCC(=O)N3CCOCC3)sc2c1,/,/,-20,/,/,/
Cc1ccc2c(c1)N(C(=O)N1CCC(C(=O)NCCc3ccc(Cl)cc3)CC1)CC(C)O2 (stereo not given),/,/,2,/,/,/
CCn1c(CNc2nc(-c3ccccc3)cs2)nnc1SCC(=O)NCc1ccco1,13%,18,4,-1,?,?
